# Measured values from PubChem BioAssay (Tox21).
# Activity calls are given as the source filed them. Entries that show only a call come without a potency. Unless noted, calls come from the whole dose curve; as a rule, active = well fitted curve in the direction sought with a large enough effect in the repeat runs; inconclusive = weak or mixed curves; inactive = no such curve, though single readings can be large; an effect the other way counts as inactive or inconclusive.
# Tests used:
# [1] = qHTS assay to identify small molecule antagonists of the glucocorticoid receptor (GR) signaling pathway - cell viability counter screen (AID 720693); note: nearly all actives have a fitted effect of over 55% in size
# [2] = qHTS assay for identifying genotoxic compounds that show differential cytotoxicity against isogenic chicken DT40 cell lines with known DNA damage response pathways - wild type cell line (AID 743012); note: nearly all actives have a fitted effect of over 60% in size; note: potency is the fitted concentration of half-maximal effect
# Summary of the method: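 First, wild type DT40 cells were plated at 300 per well and equilibrated about 0.5 h at 37 C/5% CO2. Next, compounds in DMSO were added and exposure lasted 40 h. Finally, CellTiter-Glo was added for 30 min at room temperature and luminescence recorded.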
# [3] = qHTS assay for identifying genotoxic compounds that show differential cytotoxicity against isogenic chicken DT40 cell lines with known DNA damage response pathways - Rev3 mutant cell line (AID 743014); note: nearly all actives have a fitted effect of over 55% in size; note: potency is the fitted concentration of half-maximal effect
# [4] = qHTS assay to identify small molecule antagonists of the androgen receptor (AR) signaling pathway - cell viability counter screen (AID 743033; note: nearly all actives have a fitted effect of over 45% in size)
# [5] = qHTS assay to identify small molecule antagonists of the androgen receptor (AR) signaling pathway using the MDA cell line - cell viability counter screen (AID 743041; note: nearly all actives have a fitted effect of over 45% in size; note: potency is the fitted concentration of half-maximal effect)
# Summary of the method: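 Viability counter screen run alongside the AR antagonist reporter: cells seeded 5 h before compound, R1881 added, 16 h incubation at 37C without CO2, fluorescent CellTiter-Fluor signal quantified.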
# [6] = qHTS assay to identify small molecule antagonists of the thyroid receptor (TR) signaling pathway - cell viability counter screen (AID 743064); note: nearly all actives have a fitted effect of over 50% in size; note: potency is the fitted concentration of half-maximal effect
# Summary of the method: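 Plate GH3.TRE-Luc cells; incubate 4 h at 37 °C; add compound, then T3 to 1 nM final; incubate 23.5 h; add CellTiter-Fluor; incubate 30 min at 37 °C, 5% CO2; read fluorescence.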
# [7] = qHTS assay to identify small molecule antagonists of the thyroid receptor (TR) signaling pathway (AID 743065); note: nearly all actives have a fitted effect of over 55% in size; note: potency is the fitted concentration of half-maximal effect
# Summary of the method: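 GH3.TRE-Luc rat pituitary cells carrying two TR response elements driving luciferase were plated for 4 h, given compound plus 1 nM T3 (final), and incubated 23.5 h at 37 C. ONE-Glo luminescence measured reporter inhibition; CellTiter-Fluor fluorescence tracked cytotoxicity.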
# [8] = test system: thyroid hormone receptor (rat, GH3 cells); assay: qHTS assay to identify small molecule agonists of the thyroid receptor (TR) signaling pathway (AID 743066; calls by dose curve)
# [9] = qHTS assay to identify small molecule antagonists of the estrogen receptor alpha (ER-alpha) signaling pathway - cell viability counter screen (AID 743074; calls by dose curve;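 note: HEK293 cells carrying ER-alpha-UAS-bla reporter stimulated with 17beta-estradiol; nearly all actives have a fitted effect of over 45% in size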)
# [10] = qHTS assay to identify small molecule antagonists of the estrogen receptor alpha (ER-alpha) signaling pathway using the BG1 cell line - cell viability counter screen (AID 743081);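 note: compound given together with 17beta-estradiol as the ER stimulus; nearly all actives have a fitted effect of over 45% in size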; note: potency is the fitted concentration of half-maximal effect
# Aromatase (Homo sapiens) = Aromatase (Homo sapiens) (UniProt P11511); assay: qHTS assay to identify aromatase inhibitors (AID 743083); note: nearly all actives have a fitted effect of over 55% in size; note: potency is the fitted concentration of half-maximal effect
# Aromatase (Homo sapiens), sequence (P11511 whole entry, looked up): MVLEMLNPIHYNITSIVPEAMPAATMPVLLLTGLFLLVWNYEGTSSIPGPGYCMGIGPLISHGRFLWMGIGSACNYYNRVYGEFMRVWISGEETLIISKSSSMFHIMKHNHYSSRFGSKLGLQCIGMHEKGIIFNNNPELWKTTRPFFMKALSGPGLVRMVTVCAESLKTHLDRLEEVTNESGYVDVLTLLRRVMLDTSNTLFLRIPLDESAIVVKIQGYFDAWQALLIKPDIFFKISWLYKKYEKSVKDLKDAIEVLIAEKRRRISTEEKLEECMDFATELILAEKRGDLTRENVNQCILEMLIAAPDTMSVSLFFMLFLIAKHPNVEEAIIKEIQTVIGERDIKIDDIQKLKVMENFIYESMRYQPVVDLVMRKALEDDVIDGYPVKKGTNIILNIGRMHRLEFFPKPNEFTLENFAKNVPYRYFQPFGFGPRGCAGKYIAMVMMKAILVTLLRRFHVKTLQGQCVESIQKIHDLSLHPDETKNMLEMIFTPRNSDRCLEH
# [11] = target: Estrogen receptor (Homo sapiens) (UniProt P03372); assay: qHTS assay to identify small molecule antagonists of the estrogen receptor alpha (ER-alpha) signaling pathway (AID 743069; active = well fitted curve in the direction sought with a large enough effect in the signal ratio in the repeat runs, not every such curve was filed as active; inconclusive = weak or mixed curves, or effect the other way; inactive = no such curve, though single readings can be large or run the other way; the % refers to the signal ratio)
# Estrogen receptor (Homo sapiens), sequence (P03372 whole entry, looked up): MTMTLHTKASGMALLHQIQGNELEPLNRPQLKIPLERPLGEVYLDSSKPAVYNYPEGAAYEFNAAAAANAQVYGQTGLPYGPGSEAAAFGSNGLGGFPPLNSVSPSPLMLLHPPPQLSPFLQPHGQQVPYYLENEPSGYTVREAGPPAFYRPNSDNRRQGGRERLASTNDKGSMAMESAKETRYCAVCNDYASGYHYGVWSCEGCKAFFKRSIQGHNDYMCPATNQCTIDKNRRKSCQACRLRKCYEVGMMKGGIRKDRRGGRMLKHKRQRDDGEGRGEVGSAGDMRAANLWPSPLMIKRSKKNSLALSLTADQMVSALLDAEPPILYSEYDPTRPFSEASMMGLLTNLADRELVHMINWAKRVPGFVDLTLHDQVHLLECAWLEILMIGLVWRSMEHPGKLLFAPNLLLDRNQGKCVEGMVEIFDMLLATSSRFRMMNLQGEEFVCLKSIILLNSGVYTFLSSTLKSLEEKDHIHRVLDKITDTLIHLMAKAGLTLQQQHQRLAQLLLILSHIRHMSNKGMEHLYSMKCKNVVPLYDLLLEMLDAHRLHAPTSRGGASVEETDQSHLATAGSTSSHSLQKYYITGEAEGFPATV
# Summary of the method: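 Estradiol-stimulated ER-alpha-UAS-bla HEK293 cells, 18 hr compound exposure at 37C. LiveBLAzer B/G substrate, 2 hr RT, fluorescence read.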
# [12] = target: Estrogen receptor (Homo sapiens) (UniProt P03372); assay: qHTS assay to identify small molecule agonists of the estrogen receptor alpha (ER-alpha) signaling pathway (AID 743075; calls by dose curve;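 note: HEK293 GripTite cells with ER-alpha and UAS-driven beta-lactamase reporter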; note: potency is the fitted concentration of half-maximal effect)
# [13] = target: Estrogen receptor (Homo sapiens) (UniProt P03372); assay: qHTS assay to identify small molecule agonists of the estrogen receptor alpha (ER-alpha) signaling pathway using the BG1 cell line (AID 743079); note: nearly all actives have a fitted effect of over 20% in size; note: potency is the fitted concentration of half-maximal effect
# [14] = qHTS assay to identify small molecule antagonists of the estrogen receptor alpha (ER-alpha) signaling pathway using the BG1 cell line (AID 743080; calls by dose curve;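 note: BG1 cells stimulated with 17beta-estradiol alongside compound; series mostly up to about 70 µM; nearly all actives have a fitted effect of over 25% in size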)
# Summary of the method: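 Endogenous full-length ER-alpha in BG1-Luc-4E2 cells drives a stably integrated 4×ERE luciferase gene; compounds were tested against 17beta-estradiol over 21.5 h, with luminescence and multiplexed viability fluorescence recorded.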
# [15] = qHTS assay for identifying genotoxic compounds that show differential cytotoxicity against isogenic chicken DT40 cell lines with known DNA damage response pathways - Rad54/Ku70 mutant cell line (AID 743015); note: nearly all actives have a fitted effect of over 60% in size; note: potency is the fitted concentration of half-maximal effect
# [16] = target: Androgen receptor (Homo sapiens) (UniProt P10275); assay: qHTS assay to identify small molecule antagonists of the androgen receptor (AR) signaling pathway (AID 743035; active = well fitted inhibition curve with a large enough effect in the signal ratio in the repeat runs, not every such curve was filed as active; inconclusive = weak or mixed curves, or effect the other way; inactive = no such curve, though single readings can be large or run the other way; the % refers to the signal ratio; note: potency is the fitted concentration of half-maximal effect)
# Androgen receptor (Homo sapiens), sequence (P10275 whole entry, looked up): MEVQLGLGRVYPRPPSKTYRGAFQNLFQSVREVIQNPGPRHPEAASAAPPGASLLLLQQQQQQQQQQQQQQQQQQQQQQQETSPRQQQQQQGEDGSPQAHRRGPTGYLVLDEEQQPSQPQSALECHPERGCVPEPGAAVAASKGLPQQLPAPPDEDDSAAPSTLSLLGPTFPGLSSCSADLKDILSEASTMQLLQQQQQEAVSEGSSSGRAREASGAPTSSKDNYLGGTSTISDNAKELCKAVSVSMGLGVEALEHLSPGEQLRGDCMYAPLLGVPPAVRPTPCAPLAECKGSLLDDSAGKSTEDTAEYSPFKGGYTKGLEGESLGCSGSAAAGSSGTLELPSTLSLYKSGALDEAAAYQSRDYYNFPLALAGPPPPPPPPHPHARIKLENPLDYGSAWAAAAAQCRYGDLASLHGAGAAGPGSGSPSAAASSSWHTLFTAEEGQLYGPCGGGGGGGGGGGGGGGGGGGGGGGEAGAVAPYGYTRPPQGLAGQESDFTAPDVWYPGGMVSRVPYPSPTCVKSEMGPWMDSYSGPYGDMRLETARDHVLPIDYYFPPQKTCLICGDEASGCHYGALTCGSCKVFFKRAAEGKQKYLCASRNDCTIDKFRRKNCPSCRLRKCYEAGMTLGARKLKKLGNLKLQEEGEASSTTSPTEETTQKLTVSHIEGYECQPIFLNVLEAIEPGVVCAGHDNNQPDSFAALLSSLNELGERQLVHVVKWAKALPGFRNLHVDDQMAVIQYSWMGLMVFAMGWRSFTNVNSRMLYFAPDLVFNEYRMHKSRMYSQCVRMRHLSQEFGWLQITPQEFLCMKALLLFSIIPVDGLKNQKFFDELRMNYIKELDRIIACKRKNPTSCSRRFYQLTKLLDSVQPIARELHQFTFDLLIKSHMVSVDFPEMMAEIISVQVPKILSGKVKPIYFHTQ
# Summary of the method: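 Beta-lactamase FRET read (2 h RT incubation with LiveBLAzer B/G) following 16 h of compound plus R1881 treatment of AR-UAS-bla HEK293 cells, which had been pre-incubated 4 h at 37C.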
# [17] = target: Androgen receptor (Homo sapiens) (UniProt P10275); assay: qHTS assay to identify small molecule agonists of the androgen receptor (AR) signaling pathway (AID 743036; active = well fitted activation curve with a large enough effect in the signal ratio in the repeat runs, with a control signal flat, not every such curve was filed as active; inconclusive = weak or mixed curves, or effect the other way; inactive = no such curve, though single readings can be large or run the other way; the % refers to the signal ratio)
# Summary of the method: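 Reporter line: GeneBLAzer AR-UAS-bla-GripTite (HEK293). Steps: plate cells, 4 h rest, add compounds, 16 h at 37C, add LiveBLAzer B/G substrate, 2 h at RT, read fluorescence.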
# [18] = target: Androgen receptor (Homo sapiens) (UniProt P10275); assay: qHTS assay to identify small molecule antagonists of the androgen receptor (AR) signaling pathway using the MDA cell line (AID 743042; note: nearly all actives have a fitted effect of over 55% in size)
# Summary of the method: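 MDA-kb2 cells (human breast carcinoma, stably carrying an MMTV-luciferase reporter responsive to AR and GR) were plated at 3,000 cells/well and preincubated 5 hr at 37C, then given compound plus R1881 agonist for 16 h. ONE-Glo luminescence was read.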
SMILES,Potency [1],Potency [2],Potency [3],Potency [4],Potency [5],Potency [6],Potency [7],Potency [8],outcome [9],Potency [10],Potency (Aromatase (Homo sapiens)),Potency [11],Potency [12],Potency [13],Potency [14],Potency [15],Potency [16],outcome [17],Potency [18]
CC(C)CCCCCCOC(=O)c1ccc(C(=O)OCCCCCCC(C)C)c(C(=O)OCCCCCCC(C)C)c1,inactive,inactive,inactive,inactive,inactive,inactive,inactive,inactive,inactive,inactive,inactive,,,,,,,,
Cc1cc(CC(=O)O)c(C)n1-c1ccc(Cl)cc1,inactive,26.6 µM (active),33.5 µM (active),inactive,inactive,,,inactive,inactive,inactive,inactive,,,,,,,,
CCCCc1cc2ccccc2c(OCCN(C)C)n1,inactive,6.39 µM (active),9.02 µM (active),inactive,inactive,8.04 µM (active),9.02 µM (active),inactive,inactive,,inactive,,,,,,,,
CC1=CCC(C(C)C)C=C1 (centres undefined),inactive,inactive,,,inactive,inactive,,,inactive,inactive,inactive,inactive,inactive,inactive,inactive,,,,
CCN(CC)CCc1nc(-c2ccccc2)no1,inactive,inactive,,,inactive,inactive,inactive,inactive,inactive,inactive,inactive,inactive,inactive,inactive,,inactive,,,
CCC(C)N(C)C(=O)c1cc2ccccc2c(-c2ccccc2Cl)n1 (centres undefined),inactive,,14 µM (active),inactive,inactive,,35.2 µM (active),inactive,inactive,inactive,,,inactive,inactive,inactive,14 µM (active),28.2 µM (active),inactive,
Oc1ccc(Cc2ccccc2)cc1,inactive,inactive,,,inactive,inactive,,inactive,inactive,inactive,,,,,,,,,
O=C(Cl)c1c(Cl)cccc1Cl,inactive,inactive,inactive,,inactive,,inactive,inactive,inactive,inactive,inactive,inactive,inactive,inactive,inactive,,,,
COc1ccc2[nH]c(S(=O)Cc3ncc(C)c(OC)c3C)nc2n1 (centres undefined),inactive,29.8 µM (active),,inactive,inactive,,,inactive,inactive,inactive,inactive,inactive,,inactive,inactive,29.8 µM (active),,,
Cc1cc(C)c(S(=O)(=O)O)cc1N=Nc1cc(S(=O)(=O)O)c2ccccc2c1O,inactive,inactive,inactive,,30.6 µM (active),34.4 µM (active),,inactive,inactive,54.5 µM (active),inactive,,,,,,inactive,inactive,inactive
CC(C)(C)c1cc(CCC(=O)OCC(COC(=O)CCc2cc(C(C)(C)C)c(O)c(C(C)(C)C)c2)(COC(=O)CCc2cc(C(C)(C)C)c(O)c(C(C)(C)C)c2)COC(=O)CCc2cc(C(C)(C)C)c(O)c(C(C)(C)C)c2)cc(C(C)(C)C)c1O,inactive,inactive,inactive,,inactive,,inactive,inactive,inactive,inactive,inactive,inactive,0.0074 µM [inconclusive] (active),4.11 µM (active),inactive,,,,
CC(=O)c1ccc2c(c1)[C@H](NC(=O)c1ccc(F)cc1)[C@@H](O)C(C)(C)O2,inactive,inactive,inactive,inactive,inactive,,inactive,inactive,inactive,inactive,inactive,,,,,,,,
CCCCCCCCCCCCCCCCCBr,inactive,inactive,inactive,inactive,inactive,inactive,inactive,inactive,inactive,inactive,inactive,,,,,,,,
CCN(CC)CCNC(C(=O)OCCC(C)C)c1ccccc1 (centres undefined),inactive,26.6 µM (active),,inactive,inactive,inactive,,inactive,inactive,inactive,inactive,inactive,inactive,inactive,inactive,,,,
O=C(O)Cn1c(C(=O)Nc2nc(-c3ccccc3Cl)cs2)cc2ccccc21,inactive,inactive,,,inactive,,26.6 µM (active),inactive,,inactive,inactive,inactive,inactive,inactive,inactive,inactive,,,
NCCCN(CCO)CCO,inactive,inactive,inactive,,inactive,inactive,inactive,inactive,inactive,inactive,inactive,inactive,inactive,inactive,inactive,,,inactive,inactive
CCN(CCO)CCCC(C)Nc1ccnc2cc(Cl)ccc12 (centres undefined),inactive,29.8 µM (active),23.7 µM (active),inactive,inactive,inactive,inactive,inactive,inactive,inactive,inactive,,,,,,,,
Cc1ccc(O)c([C@H](CCN(C(C)C)C(C)C)c2ccccc2)c1,inactive,26.6 µM (active),,inactive,inactive,11.9 µM (active),26.6 µM (active),inactive,inactive,inactive,inactive,,,,,,,,
CCCCCOC(=O)COc1cc(N2C(=O)C3=C(CCCC3)C2=O)c(F)cc1Cl,inactive,,inactive,inactive,inactive,inactive,,inactive,inactive,inactive,inactive,inactive,inactive,inactive,inactive,,,,
Cc1cc(O)ccc1N,inactive,,6.14 µM (active),,,30.8 µM (active),,,inactive,inactive,54.8 µM (active),inactive,inactive,inactive,,9.74 µM (active),,,
CC(C)(C)C1CCCCC1O (centres undefined),inactive,,inactive,inactive,inactive,inactive,inactive,inactive,inactive,inactive,inactive,inactive,inactive,inactive,inactive,,,,
CN(C(=O)CCCOc1ccc2[nH]c(=O)ccc2c1)C1CCCCC1,inactive,,inactive,,inactive,inactive,inactive,inactive,inactive,inactive,inactive,,,,,,,,
CC(=O)CC(=O)c1ccccc1,inactive,,inactive,inactive,inactive,inactive,inactive,inactive,inactive,inactive,inactive,inactive,inactive,34.6 µM (active),inactive,inactive,,,
